Measured values from PubChem BioAssay.

Key:
[1] = system: Human papillomavirus type 1a protein E7 (residues 44-93); test: small molecules binding HPV E7 44-93 – biochemical, small-molecule microarray, residues 44-93, 635 nm fluorescence, primary screen (AID 1108); settings: fluorescence 635 nm, higher = more signal;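 also: E7 fragment applied at 1 µg/mL in TBST for 1 h at 4 C; score combines spot fluorescence with its signal to noise ratio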
[2] = hepatitis C replication reporter changes, two-sided – Huh7 cells, luciferase reporter, HCV replication inhibitor project, primary screen (AID 1109); settings: Huh7 HCV replicon luciferase reporter, 48 h; higher = more signal;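 also: huh7 hepatoma cells harbouring a luciferase neomycin HCV replicon reporter; luciferase luminescence as measure of HCV replicon replication; test concentration not given here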
[3] = biological target: Left-right determination factor 2 (Homo sapiens) (UniProt O00292); test: small molecules binding LEFTY2 protein – biochemical, small-molecule microarray, 635 nm fluorescence scan, primary screen (AID 1110); settings: higher = more signal
[4] = biological target: Calmodulin-1 (Homo sapiens) (UniProt P0DP23); test: small molecules binding calmodulin-1 with EGTA – biochemical, small-molecule microarray, Cy5-labelled CALM1, profiling panel (AID 1111); settings: Cy5-CALM1 binding fluorescence, higher = more signal;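 also: labelled calmodulin applied in Tris saline Tween buffer holding calcium plus EGTA and DTT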
[5] = biological target: Calmodulin-1 (Homo sapiens) (UniProt P0DP23); test: small molecules binding Ca-loaded calmodulin-1 – biochemical, small-molecule microarray, Cy5-labelled CALM1, plus calcium, artefact control for SMM control-protein annotation, profiling panel (AID 1112); settings: Cy5-CALM1 binding fluorescence, higher = more signal;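 also: score merges spot fluorescence with signal to noise from triplicate slides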
[6] = probe aWnt5a binding to arrayed compounds – biochemical, biotinylated probe, 635/667 nm fluorescence, primary screen (AID 1113); settings: small-molecule microarray, higher = more signal;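 also: score merges 667 nm fluorescence intensity with signal-to-noise per printed feature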
[7] = probe aShh binding to arrayed compounds – biochemical, biotinylated probe, 635/667 nm fluorescence, primary screen (AID 1114); settings: small-molecule microarray, higher = more signal;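 also: probe is biotin-labelled aShh protein from a stem cell growth factor screen; measures binding of labelled protein to compounds printed on the slide; score merges feature fluorescence at 667 nm with signal-to-noise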
[8] = probe aNog binding to arrayed compounds – biochemical, biotinylated probe, 635/667 nm fluorescence, primary screen (AID 1115); settings: small-molecule microarray, higher = more signal;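 also: probe is biotinylated aNog protein used at 0.15 µg/mL for 1 h at 4 C; z-score combines 667 nm fluorescence of each spot with its signal to noise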
[9] = biological target: Torsin-1A-interacting protein 1 (Homo sapiens) (UniProt Q5JTV8); test: compound microarray binding of lysate hLAP1 – cell lysate, small-molecule microarray, COS7 lysate, 635/667 nm fluorescence, primary screen (AID 1116); settings: 635 nm fluorescence, higher = more signal
[10] = biological target: Alpha-bungarotoxin (Bungarus multicinctus) (UniProt P60615); test: compounds binding labelled alpha-BTX control protein – biochemical, small-molecule microarray, Alexa647 label, 635/667 nm fluorescence, artefact control for SMM control protein annotation, profiling panel (AID 1117); settings: alpha-BTX-A647 binding fluorescence, higher = more signal
Sequence of Alpha-bungarotoxin (Bungarus multicinctus) (P60615 whole entry, looked up): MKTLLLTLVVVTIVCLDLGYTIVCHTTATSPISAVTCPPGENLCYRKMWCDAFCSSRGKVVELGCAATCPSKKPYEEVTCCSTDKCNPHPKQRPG

Sequence of Torsin-1A-interacting protein 1 (Homo sapiens) (Q5JTV8 whole entry, looked up): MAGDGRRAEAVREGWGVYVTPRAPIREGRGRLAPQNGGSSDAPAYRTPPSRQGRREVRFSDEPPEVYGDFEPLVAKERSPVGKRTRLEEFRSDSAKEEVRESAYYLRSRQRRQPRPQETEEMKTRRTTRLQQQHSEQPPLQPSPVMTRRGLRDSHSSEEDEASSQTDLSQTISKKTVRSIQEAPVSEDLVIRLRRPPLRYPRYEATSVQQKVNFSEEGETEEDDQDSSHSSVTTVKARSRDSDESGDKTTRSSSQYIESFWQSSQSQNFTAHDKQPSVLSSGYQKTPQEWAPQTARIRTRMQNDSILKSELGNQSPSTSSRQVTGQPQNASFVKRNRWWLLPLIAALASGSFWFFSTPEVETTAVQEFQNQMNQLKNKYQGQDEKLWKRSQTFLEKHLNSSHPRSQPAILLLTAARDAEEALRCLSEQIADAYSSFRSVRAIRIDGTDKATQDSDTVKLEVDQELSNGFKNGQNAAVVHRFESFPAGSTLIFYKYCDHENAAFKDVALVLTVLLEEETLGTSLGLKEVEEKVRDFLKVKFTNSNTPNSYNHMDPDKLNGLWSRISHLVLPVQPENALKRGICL
Sequence of Left-right determination factor 2 (Homo sapiens) (O00292 whole entry, looked up): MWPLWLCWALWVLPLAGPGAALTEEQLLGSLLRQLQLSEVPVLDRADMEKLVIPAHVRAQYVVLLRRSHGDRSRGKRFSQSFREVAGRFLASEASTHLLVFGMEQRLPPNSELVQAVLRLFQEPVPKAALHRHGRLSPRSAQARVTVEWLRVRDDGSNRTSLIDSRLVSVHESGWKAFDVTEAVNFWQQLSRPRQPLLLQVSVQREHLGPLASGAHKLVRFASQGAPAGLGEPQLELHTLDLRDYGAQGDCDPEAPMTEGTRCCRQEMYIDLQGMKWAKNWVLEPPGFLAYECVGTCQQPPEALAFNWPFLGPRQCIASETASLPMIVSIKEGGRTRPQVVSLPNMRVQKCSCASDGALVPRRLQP

Row | SMILES | composite z-score [1] | z-score [2] | composite z-score [3] | composite z-score [4] | composite z-score [5] | composite z-score [6] | composite z-score [7] | composite z-score [8] | composite z-score [9] | composite z-score [10]
1 | COC(=O)[C@@]1(Cc2ccccc2)[C@H]2c3cc(C(=O)N4CCCC4)n(Cc4ccccc4)c3C[C@H]2CN1C(=O)c1ccccc1 | 1.45 | -2.45 | -0.347 | 1.42 | 0.168 | 0.0362 | 0.356 | 1.48 | 0.55 | 0.401
2 | COc1ccc([Si](C)(C)[C@H]2[C@H](CC(=O)N3CCC[C@H]3CO)O[C@@]3(C(=O)N(Cc4ccc(N5C(=O)c6cccc7cccc5c67)cc4)c4ccccc43)[C@@H]2C)cc1 | 1.14 | -1.96 | 0.758 | 0.325 | -0.544 | -0.0944 | 0.151 | 0.473 | 0.585 | 2.05
3 | C=CCN1C(=O)[C@@]2(O[C@@H](CCn3cc([C@H](O)c4ccccc4)nn3)[C@H]([Si](C)(C)c3ccc(OC)cc3)[C@H]2C)c2cc(NC(=O)c3ccc(OC)cc3)ccc21 | 0.795 | -3.99 | 0.426 | 0.607 | 0.14 | -0.0735 | 0.0815 | 0.338 | 0.385 | 0.627
4 | NCCCCCCNC(=O)[C@H]1C[C@H]2C(=O)N3CCC[C@H]3C(=O)N2[C@H]1c1ccc(O)cc1 | -0.0863 | 0.0433 | 0.55 | 0.192 | 0.102 | 0.15 | -0.0441 | -0.28 | 0.999 | 1.05
5 | CCCC=C(CCC)[C@@H](NS(=O)(=O)c1cccc2cccnc12)c1ccc(C(=O)OC)cc1 | 0.591 | 0.347 | 0.804 | 0.156 | -0.2 | 1.77 | 0.0093 | 3.92 | 0.354 | -0.0527
6 | CC(C)C[C@@H]1NC(=O)[C@@H]2C[C@H](C(=O)NCc3ccc(F)cc3)[C@H](c3ccc(O)cc3)N2C1=O | 1.11 | -0.738 | 0.1 | 1.35 | -0.166 | -0.147 | 0.191 | -0.319 | 1.03 | 0.896
7 | CCOC(=O)C[C@H]1[C@H](OC(=O)c2cc3ccccc3oc2=O)[C@@H](NC(=O)c2ccc3ccccc3n2)c2cc(OCCCO)ccc2N1C(=O)c1ccc2ccccc2n1 | 0.412 | -2.04 | 1.09 | -0.145 | -0.36 | 0.172 | 0.01 | -0.158 | 0.816 | 0.214
8 | O=C(O)[C@]1(CCS(=O)(=O)c2ccccc2)N=C(c2ccc(OCCCO)cc2)O[C@@H]1c1ccccc1 | 0.0626 | -0.0254 | -0.004 | 0.737 | 0.4 | 0.0216 | -0.0322 | 1.82 | -0.357 | -0.0315
9 | COc1cc(C(O)C2C=CC3C(=O)NC(=O)C3N2Nc2ccc(Cl)cc2Cl)cc(OC)c1OC (stereo not given) | 1.44 | 0.221 | -0.118 | 2.03 | 0.866 | 0.0809 | -0.0243 | 1.22 | 1.22 | 0.877
10 | NC(=O)[C@H]1[C@@H]2C(=O)O[C@@H](c3ccccc3)[C@@H](c3ccccc3)N2[C@@H](c2ccc(O)cc2)[C@]12C(=O)Nc1ccc(C#CC3(O)CCCCCC3)cc12 | 1.45 | -2.61 | 0.6 | 0.861 | -0.227 | -0.12 | 0.534 | -0.327 | 1.49 | 1.49
11 | CN(C)C(=O)[C@@]1(CCS(=O)(=O)c2ccccc2)N=C(c2ccc(OCCCO)cc2)O[C@H]1c1ccccc1CN=[N+]=[N-] | 1.42 | -1.28 | 0.446 | 1.42 | -0.335 | 0.063 | 0.108 | -0.274 | 1.09 | 1.06
12 | COCCOC(=O)N1C(=O)[C@@]2(c3cc(C#Cc4ccc(OC)cc4)ccc31)[C@H](C(=O)N1CCc3cc(OC)c(OC)cc3C1)[C@H]1C(=O)O[C@H](c3ccccc3)[C@H](c3ccccc3)N1[C@@H]2c1ccc(OCCO)cc1 | 0.577 | -0.195 | 0.516 | 1.24 | 0.897 | -0.0482 | -0.138 | 0.0637 | 0.247 | 1.41
13 | CC(C)CCC[C@@H](C)[C@H]1CC[C@@]2(C)C3=C(CC[C@]12C)[C@@]1(C)CC[C@H](OC(=O)c2ccc(N)cc2)C(C)(C)C1CC3 (stereo not given in full) | 0.609 | 0.0533 | 1.2 | -0.137 | -0.674 | -0.0545 | 0.768 | -0.427 | 0.282 | 0.0506
14 | COc1ccc([Si](C)(C)[C@@H]2[C@@H](CC(=O)N(CCO)Cc3ccccc3)O[C@]3(C(=O)N(Cc4ccc(N5CCOC5=O)cc4)c4ccccc43)[C@H]2C)cc1 | 0.542 | -4.45 | 0.491 | 0.515 | 0.385 | -0.0337 | 0.321 | 0.264 | 1.02 | 0.989
15 | COC(=O)[C@]1(Cc2ccccc2CN=[N+]=[N-])N=C(c2ccc(OCCCO)cc2)O[C@@H]1c1ccccc1CN=[N+]=[N-] | 0.0068 | -2.91 | -0.624 | -0.11 | -0.271 | -0.0346 | 0.246 | 0.589 | 1.39 | 1.48
16 | COC(=O)c1ccc(OC)c(/C=C\CC(CCc2ccccc2)OC(=O)c2ccncc2)c1 (stereo not given) | -0.0796 | -0.578 | 1.45 | -1.61 | -1.72 | -0.25 | -0.117 | -0.385 | 0.489 | 1.65
17 | OCCCC1=CC(c2cccs2)N(Cc2cccc(OC(F)(F)F)c2)CC1 (stereo not given) | -0.571 | -2.1 | -0.0424 | -0.957 | 0.639 | -0.13 | -0.221 | 1.41 | -0.0673 | -0.0302
18 | CC(C)C(CO)N1C(=O)[C@@H]2[C@H]3C(=O)OCC=C[C@H]3OC23C=CCN(Cn2nnc4ccccc42)C(=O)[C@@H]13 (stereo not given in full) | -0.484 | -0.634 | -0.734 | -0.323 | 0.608 | -0.226 | 0.35 | -0.358 | -0.273 | -0.284
19 | CCC[C@@H]1C[C@@]1(CCC)[C@@H](NC(=O)c1cccs1)c1ccc(Cl)cc1 | -0.364 | -2.05 | -2.42 | 0.883 | 0.881 | 0.0529 | 0.29 | 1.39 | -0.506 | -0.0153
20 | COCCOC(=O)N1C(=O)[C@@]2(c3ccccc31)[C@H](c1ccccc1OCCO)N1[C@H](c3ccccc3)[C@H](c3ccccc3)OC(=O)[C@H]1[C@@H]2C(=O)N1CCc2cc(OC)c(OC)cc2C1 | 0.825 | -2.37 | 0.415 | 1.29 | 0.0498 | -0.0161 | 0.399 | 0.194 | 0.561 | 0.91
21 | CCCN1C(=O)[C@@]2(Cc3ccccc3)N=C(c3ccc(OCCCO)cc3)O[C@H]2c2ccccc21 | 1.36 | -2.1 | 0.133 | -0.141 | -0.489 | -0.101 | 0.195 | 0.0716 | 1.48 | 1.6
22 | COCCCNC(=O)[C@@]1(Cc2ccccc2)COC(c2ccc(OCCCO)cc2)=N1 | 0.952 | -0.409 | -1.08 | 0.525 | 0.361 | 0.199 | 0.289 | -0.573 | 1.03 | 0.943
23 | CCN(CC)c1ccc(N2CC=CC34O[C@@H]5/C=C\CCCOC(=O)C5[C@H]3C(=O)N(CCCCCCO)[C@@H]4C2=O)cc1 (stereo not given in full) | -0.117 | 0.444 | -1.76 | -1.18 | -1.05 | -0.139 | 0.147 | -0.0439 | 1.26 | -0.855
24 | CC(C)(C)OC(=O)CC[C@]1(C(=O)O)COC(c2ccc(OCCCO)cc2)=N1 | 0.191 | 0.0847 | -0.225 | 0.155 | 0.568 | 0.105 | 0.0326 | 0.609 | 0.672 | -0.582
25 | C/C=C/[C@@H](CCn1cc([C@H](O)c2ccccc2)nn1)[Si](C)(C)c1ccc(OC)cc1 | 0.434 | -2.6 | -1.32 | -1.34 | -1.35 | -0.012 | 0.0639 | -0.738 | 0.834 | 0.478
26 | CCCC=C(CCC)[C@@H](NS(=O)(=O)c1ccccc1)c1ccc(C(F)(F)F)cc1 | 1.37 | -2.28 | 0.0643 | 1.73 | 0.726 | 0.0495 | 0.432 | -0.475 | 1.31 | 1.28
27 | CC[C@@H]1[C@@H]2C3C(=O)N(CC)C(=O)C3CC(=O)[C@@H]2[C@H](c2ccc(C)cc2)N1S(=O)(=O)c1ccc(C)cc1 (stereo not given in full) | 1.42 | -1.64 | 0.336 | 0.742 | 0.409 | -0.0761 | 0.232 | -0.546 | 1.22 | 0.564
